# PubChem BioAssay (NCATS)
# Several values for one entry are separate records, joined by “and”; a condition that tells them apart may be missing. Equal values may be shown once. Records with an inconclusive call do not appear. Where a call stands in place of a potency, no number is given. Activity calls are given as the source filed them. Unless noted, calls follow the shape of the dose curve; as a rule, active = well fitted curve in the direction sought with a large enough effect; inconclusive = small, poorly fitted or top-dose-only effect, or another doubt; inactive = no such curve, though single readings can be large; an effect the other way counts as inactive or inconclusive.
# Tests used:
# [1] = molecular target: Cytochrome P450 1A2 (Homo sapiens) (UniProt P05177); assay: p450-cyp1a2 (AID 410; calls by dose curve; also: potency is read from the fitted curve at half-maximal effect)
# Procedure, shortened: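 20nM CYP1A2 with 100uM Luciferin-ME (at Km) in 100mM KPO4; compound preincubated 10 min, NADPH regeneration added, 60 min at room temperature. Luciferin quantified by luminescence after detection reagent; normalized to 57 uM furafylline.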
# [2] = molecular target: Glucocorticoid receptor (Homo sapiens) (UniProt P04150); assay: GR-GFP Redistribution (AID 450;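 active = compounds whose dose series gives a full or clear partial fitted curve of increased nuclear translocation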; also: potency is read from the fitted curve at half-maximal effect); conditions: U2OS GR-GFP nuclear translocation, laser cytometry, 2 h
# [3] = molecular target: Glucocorticoid receptor (Homo sapiens) (UniProt P04150); assay: GR-EFC Redistribution (AID 451; calls by dose curve; also: potency is read from the fitted curve at half-maximal effect); conditions: CHO-K1 GR-EFC translocation, beta-gal luminescence, 2 h
# Procedure, shortened: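 CHO-K1 cells expressing nuclear EA and GR-ED fragments of b-gal; compounds titrated up to 46 uM final, 2 h at 37 C. GR nuclear translocation read as complemented b-gal luminescence after 1 h RT detection.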
# [4] = molecular target: Mitogen-activated protein kinase 10 (Mus musculus) (UniProt Q61831); assay: JNK3 AlphaScreen Assay (AID 530; active = well fitted curve in either direction with a large enough effect, not every such curve was filed as active;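 also: kinase came from lysate of stimulated human HepG2 cells; signal reports phosphorylation of biotinylated GST-cJun 1-79 at Ser73 with 10 µM ATP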)
# Procedure, shortened: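 Pre-activated (IL-1β/TNFα) JNK3 in HepG2 lysates phosphorylates biotin-GST-cJun(1-79), 10 uM ATP; anti-phospho-cJun(Ser73) AlphaScreen read at room temperature, pH 7.6 Tris buffer. Compounds pre-incubated 15 min as titrations.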
# [5] = molecular target: 3',5'-cyclic-AMP phosphodiesterase 4B (Homo sapiens) (UniProt Q07343); assay: qHTS Assay for Inhibitors of PDE-IV (AID 607; active = well fitted activation curve with a large enough effect in the main read-out, with a control signal flat, not every such curve was filed as active)
# Procedure, shortened: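 Live HEK293 cells with a modified cyclic nucleotide-gated (CNG) channel report intracellular cAMP via membrane-potential dye fluorescence (ex 535/em 590 nm). Endogenous PDE-IV was targeted. Compounds were tested at up to 22.9 uM final; RO 20-1724 100 uM served as control.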
# [6] = qHTS Assay for Lipid Storage Modulators (AID 1519; calls by dose curve); conditions: Drosophila S3 cells, BODIPY lipid droplet/cell ratio, laser cytometry, cells loaded with oleic acid
# Procedure, shortened: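 Cells seeded at 5,000 per well were treated with compounds over a concentration series and loaded with oleic acid (400 uM, as added). Lipid droplet fluorescence (488 nm excitation, 500-530 nm channel) was read by laser-scanning cytometry and normalized to 20 uM Triacsin C.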
# [7] = molecular target: ATP-dependent 6-phosphofructokinase (Trypanosoma brucei brucei) (UniProt O15648); assay: qHTS Assay to Find Inhibitors of T. brucei phosphofructokinase: hit validation (AID 492961)
# Procedure, shortened: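 Luminescence from ADP-Glo reports ADP generated as T. brucei PFK (1.25 nM) phosphorylates 0.5 mM fructose-6-phosphate using 0.1 mM ATP. Reactions ran 45 min at room temperature, pH 8.0.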
# [8] = molecular target: Ubiquitin carboxyl-terminal hydrolase 1 (Homo sapiens) (UniProt O94782); assay: Inhibitors of USP1/UAF1: Pilot qHTS (AID 504865);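 also: rhodamine fluorescence freed from ubiquitin-rhodamine substrate followed over time; top concentration of the series differs between compounds; nearly all actives have a fitted effect of over 35% in size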
# Procedure, shortened: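 USP1/UAF1 complex at 1 nM preincubated 15 min at room temperature with compound, then Ub-Rho substrate added at 150 nM final. Fluorescence (480/540 nm) read kinetically in 50 mM HEPES pH 7.8, 0.5 mM EDTA, 1 mM TCEP, 0.1 mg/ml BSA, 0.01% Tween-20.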
# [9] = molecular target: DNA dC->dU-editing enzyme APOBEC-3G (Homo sapiens) (UniProt Q9HC16); assay: qHTS for inhibitors of Vif-A3G interactions: Validation (AID 588379)
# Procedure, shortened: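 HeLa cells stably expressing Vif and A3G-eYFP, 700 cells/well, incubated overnight at 37 deg C, then exposed to compound overnight at 37 deg C. Inhibition of Vif-mediated degradation read as increased yellow fluorescence (Ex 488/Em 500-530) by laser-scanning cytometry.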
# [10] = molecular target: Luciferin 4-monooxygenase (Photinus pyralis) (UniProt P08659); assay: Biochemical firefly luciferase enzyme assay for NPC (AID 624030);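 also: purified P. pyralis luciferase at 10 nM with luciferin and ATP substrate; nearly all actives have a fitted effect of over 70% in size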
# Procedure, shortened: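 Purified P. pyralis luciferase at 10 nM in 50 mM Tris Acetate (final), luminescence read within 5 minutes of enzyme addition to compounds. Activity normalised to PTC124 versus DMSO; concentration-response curves classed by r2, magnitude and activity.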
# [11] = S16 Schwann cell viability assay (CellTiter-Glo assay) (AID 624031);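 also: cellular ATP luminescence as a viability measure; nearly all actives have a fitted effect of over 70% in size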
# Procedure, shortened: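 Untransfected S16 rat Schwann cells; compound 24 h, 37 °C/5% CO2; CellTiter-Glo ATP luminescence. % activity vs no-cell wells and DMSO controls (0%); concentration-effect curves classed by r2, response magnitude, activity.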
# [12] = S16 Schwann cell PMP22 intronic element firefly luciferase assay (AID 624032); also: nearly all actives have a fitted effect of over 30% in size
# Procedure, shortened: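 Rat S16 Schwann cells stably carrying firefly luciferase driven by a PMP22 intronic element, in 10% FBS, treated 24 h at 37 C. ONE-Glo luminescence normalized to PTC124 control and DMSO (0%); curves classed by r2, magnitude and activity.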
# [13] = qHTS profiling for inhibitors of Plasmodium falciparum proliferation (AID 504749); also: nearly all actives have a fitted effect of over 60% in size; conditions: P. falciparum in erythrocytes, SYBR Green DNA, 72 h, at 28.7 µM (top of the series)
# Procedure, shortened: (§1)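 P. falciparum-infected erythrocytes (0.3% parasitemia, 2.5% hematocrit) incubated with compound 72 h at 37 C, 5% CO2. Parasite DNA detected by SYBR Green after lysis, overnight at room temperature; normalised to 0.29 uM artemisinin and DMSO.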
# 3D7 = assay: as above; conditions: P. falciparum in erythrocytes, SYBR Green DNA, 72 h; series mostly up to 12.8 µM
# Procedure, shortened: as §1
# 7G8 = assay: as above; conditions: P. falciparum in erythrocytes, SYBR Green DNA, 72 h; series mostly up to 12.8 µM
# Procedure, shortened: as §1
# AA1029 = assay: as above; conditions: P. falciparum in erythrocytes, SYBR Green DNA, 72 h; series mostly up to 12.8 µM
# Procedure, shortened: as §1
# AS120 = assay: as above; conditions: P. falciparum in erythrocytes, SYBR Green DNA, 72 h; series mostly up to 28.7 µM
# Procedure, shortened: as §1
# ATS189 = assay: as above; conditions: P. falciparum in erythrocytes, SYBR Green DNA, 72 h; series mostly up to 12.8 µM
# Procedure, shortened: as §1
# ATS95 = assay: as above; conditions: P. falciparum in erythrocytes, SYBR Green DNA, 72 h; series mostly up to 12.8 µM
# Procedure, shortened: as §1
# C2A = assay: as above; conditions: P. falciparum in erythrocytes, SYBR Green DNA, 72 h; series mostly up to 12.8 µM
# Procedure, shortened: as §1
# CP185 = assay: as above; conditions: P. falciparum in erythrocytes, SYBR Green DNA, 72 h; series mostly up to 12.8 µM
# Procedure, shortened: as §1
# CP191 = assay: as above; conditions: P. falciparum in erythrocytes, SYBR Green DNA, 72 h; series mostly up to 12.8 µM
# Procedure, shortened: as §1
# CP192 = assay: as above; conditions: P. falciparum in erythrocytes, SYBR Green DNA, 72 h; series mostly up to 28.7 µM
# Procedure, shortened: as §1
# CP194 = assay: as above; conditions: P. falciparum in erythrocytes, SYBR Green DNA, 72 h; series mostly up to 12.8 µM
# Procedure, shortened: as §1
# CP201 = assay: as above; conditions: P. falciparum in erythrocytes, SYBR Green DNA, 72 h; series mostly up to 12.8 µM
# Procedure, shortened: as §1
# CP203 = assay: as above; conditions: P. falciparum in erythrocytes, SYBR Green DNA, 72 h; series mostly up to 12.8 µM
# Procedure, shortened: as §1
# CP211 = assay: as above; conditions: P. falciparum in erythrocytes, SYBR Green DNA, 72 h; series mostly up to 12.8 µM
# Procedure, shortened: as §1
# CP215 = assay: as above; conditions: P. falciparum in erythrocytes, SYBR Green DNA, 72 h; series mostly up to 28.7 µM
# Procedure, shortened: as §1
# CP217 = assay: as above; conditions: P. falciparum in erythrocytes, SYBR Green DNA, 72 h; series mostly up to 12.8 µM
# Procedure, shortened: as §1
# CP237 = assay: as above; conditions: P. falciparum in erythrocytes, SYBR Green DNA, 72 h; series mostly up to 12.8 µM
# Procedure, shortened: as §1
# CP238 = assay: as above; conditions: P. falciparum in erythrocytes, SYBR Green DNA, 72 h; series mostly up to 12.8 µM
# Procedure, shortened: as §1
# CP247 = assay: as above; conditions: P. falciparum in erythrocytes, SYBR Green DNA, 72 h; series mostly up to 12.8 µM
# Procedure, shortened: as §1
# CP250 = assay: as above; conditions: P. falciparum in erythrocytes, SYBR Green DNA, 72 h; series mostly up to 12.8 µM
# Procedure, shortened: as §1
# CP252 = assay: as above; conditions: P. falciparum in erythrocytes, SYBR Green DNA, 72 h; series mostly up to 12.8 µM
# Procedure, shortened: as §1
# Chain of Glucocorticoid receptor (Homo sapiens) (P04150 whole entry, looked up, the tested form may be a part): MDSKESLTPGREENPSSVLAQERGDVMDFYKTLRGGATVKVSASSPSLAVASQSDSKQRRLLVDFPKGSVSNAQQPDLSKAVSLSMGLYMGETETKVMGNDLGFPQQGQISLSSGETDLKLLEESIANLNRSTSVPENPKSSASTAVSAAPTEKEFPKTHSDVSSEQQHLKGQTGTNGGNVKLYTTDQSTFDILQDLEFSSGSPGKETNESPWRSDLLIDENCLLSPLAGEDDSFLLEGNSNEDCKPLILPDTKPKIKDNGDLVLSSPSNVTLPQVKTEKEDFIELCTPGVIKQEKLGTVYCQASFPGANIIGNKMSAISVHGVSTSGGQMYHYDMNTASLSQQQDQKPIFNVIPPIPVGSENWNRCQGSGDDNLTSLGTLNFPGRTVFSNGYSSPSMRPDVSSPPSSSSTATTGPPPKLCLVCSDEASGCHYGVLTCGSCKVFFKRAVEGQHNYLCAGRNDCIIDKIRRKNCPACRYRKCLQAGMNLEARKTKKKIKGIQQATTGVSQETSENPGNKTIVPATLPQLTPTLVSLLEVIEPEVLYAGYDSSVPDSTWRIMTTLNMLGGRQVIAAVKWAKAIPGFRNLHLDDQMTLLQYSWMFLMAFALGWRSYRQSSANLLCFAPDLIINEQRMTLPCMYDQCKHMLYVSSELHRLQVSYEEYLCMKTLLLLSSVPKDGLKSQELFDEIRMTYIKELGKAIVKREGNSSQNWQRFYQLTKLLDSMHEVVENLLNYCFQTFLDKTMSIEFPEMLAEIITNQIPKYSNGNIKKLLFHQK
# Chain of 3',5'-cyclic-AMP phosphodiesterase 4B (Homo sapiens) (Q07343 whole entry, looked up): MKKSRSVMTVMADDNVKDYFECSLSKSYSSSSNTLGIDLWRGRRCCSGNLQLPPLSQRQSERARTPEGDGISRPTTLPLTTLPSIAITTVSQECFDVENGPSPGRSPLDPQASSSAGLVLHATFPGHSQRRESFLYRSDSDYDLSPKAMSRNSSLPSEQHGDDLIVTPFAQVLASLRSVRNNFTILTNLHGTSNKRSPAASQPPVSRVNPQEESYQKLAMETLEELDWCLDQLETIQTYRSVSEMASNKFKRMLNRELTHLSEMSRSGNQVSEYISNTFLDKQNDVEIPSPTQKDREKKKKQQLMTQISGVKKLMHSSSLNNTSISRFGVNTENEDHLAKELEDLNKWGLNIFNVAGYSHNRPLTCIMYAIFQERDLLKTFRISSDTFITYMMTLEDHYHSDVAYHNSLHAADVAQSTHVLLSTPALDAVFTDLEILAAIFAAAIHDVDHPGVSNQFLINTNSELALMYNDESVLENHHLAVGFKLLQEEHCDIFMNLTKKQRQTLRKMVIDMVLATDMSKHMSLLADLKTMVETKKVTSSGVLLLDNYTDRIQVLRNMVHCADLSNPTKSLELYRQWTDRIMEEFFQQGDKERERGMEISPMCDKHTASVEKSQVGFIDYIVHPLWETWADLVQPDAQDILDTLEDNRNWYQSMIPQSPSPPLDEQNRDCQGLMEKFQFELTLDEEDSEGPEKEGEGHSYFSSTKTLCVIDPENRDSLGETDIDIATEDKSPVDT
# Chain of DNA dC->dU-editing enzyme APOBEC-3G (Homo sapiens) (Q9HC16 whole entry, looked up): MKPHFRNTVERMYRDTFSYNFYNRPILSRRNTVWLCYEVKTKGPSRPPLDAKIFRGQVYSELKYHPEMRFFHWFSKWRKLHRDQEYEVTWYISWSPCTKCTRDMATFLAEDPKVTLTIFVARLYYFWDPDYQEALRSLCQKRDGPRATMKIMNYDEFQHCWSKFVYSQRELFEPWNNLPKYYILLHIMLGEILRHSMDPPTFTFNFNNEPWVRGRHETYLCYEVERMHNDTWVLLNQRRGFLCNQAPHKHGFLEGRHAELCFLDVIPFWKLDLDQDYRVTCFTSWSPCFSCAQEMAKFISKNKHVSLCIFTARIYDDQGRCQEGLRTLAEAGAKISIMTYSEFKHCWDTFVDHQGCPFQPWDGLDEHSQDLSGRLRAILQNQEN
# Chain of Luciferin 4-monooxygenase (Photinus pyralis) (P08659 whole entry, looked up): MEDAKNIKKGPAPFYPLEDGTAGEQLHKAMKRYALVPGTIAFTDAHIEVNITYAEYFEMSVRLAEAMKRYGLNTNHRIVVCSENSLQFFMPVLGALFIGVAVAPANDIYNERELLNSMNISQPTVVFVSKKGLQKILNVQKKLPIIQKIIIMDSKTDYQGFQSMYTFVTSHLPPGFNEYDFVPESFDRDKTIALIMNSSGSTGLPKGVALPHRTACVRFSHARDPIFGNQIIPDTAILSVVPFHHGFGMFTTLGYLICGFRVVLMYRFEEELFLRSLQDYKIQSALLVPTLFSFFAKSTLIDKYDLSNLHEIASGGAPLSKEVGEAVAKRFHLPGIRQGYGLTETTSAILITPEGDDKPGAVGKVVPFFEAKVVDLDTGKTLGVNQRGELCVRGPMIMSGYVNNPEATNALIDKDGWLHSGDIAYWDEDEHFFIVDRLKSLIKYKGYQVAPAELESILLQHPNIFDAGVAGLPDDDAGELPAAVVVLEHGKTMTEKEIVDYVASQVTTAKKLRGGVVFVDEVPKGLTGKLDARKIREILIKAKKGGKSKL
# Chain of Ubiquitin carboxyl-terminal hydrolase 1 (Homo sapiens) (O94782 whole entry, looked up): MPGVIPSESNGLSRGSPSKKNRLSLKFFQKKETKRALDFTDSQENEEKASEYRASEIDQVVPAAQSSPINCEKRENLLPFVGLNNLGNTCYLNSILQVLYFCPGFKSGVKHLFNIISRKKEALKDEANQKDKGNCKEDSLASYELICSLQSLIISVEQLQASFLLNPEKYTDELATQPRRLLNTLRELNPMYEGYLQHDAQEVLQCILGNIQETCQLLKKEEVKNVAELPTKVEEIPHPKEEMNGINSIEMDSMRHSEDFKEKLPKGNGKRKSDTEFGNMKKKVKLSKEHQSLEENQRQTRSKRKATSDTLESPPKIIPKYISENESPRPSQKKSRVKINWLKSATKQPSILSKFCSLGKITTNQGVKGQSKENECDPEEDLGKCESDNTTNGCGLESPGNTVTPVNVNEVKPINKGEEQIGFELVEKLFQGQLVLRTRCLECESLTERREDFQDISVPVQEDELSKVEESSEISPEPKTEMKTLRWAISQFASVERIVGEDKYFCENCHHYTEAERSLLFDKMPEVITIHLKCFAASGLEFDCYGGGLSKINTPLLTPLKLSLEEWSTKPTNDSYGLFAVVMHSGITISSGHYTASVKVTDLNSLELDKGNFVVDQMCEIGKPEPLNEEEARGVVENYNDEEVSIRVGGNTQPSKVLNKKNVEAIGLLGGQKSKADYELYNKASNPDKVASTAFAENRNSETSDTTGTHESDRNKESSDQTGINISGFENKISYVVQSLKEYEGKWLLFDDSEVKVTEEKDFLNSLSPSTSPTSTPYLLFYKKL
# Chain of Cytochrome P450 1A2 (Homo sapiens) (P05177 whole entry, looked up): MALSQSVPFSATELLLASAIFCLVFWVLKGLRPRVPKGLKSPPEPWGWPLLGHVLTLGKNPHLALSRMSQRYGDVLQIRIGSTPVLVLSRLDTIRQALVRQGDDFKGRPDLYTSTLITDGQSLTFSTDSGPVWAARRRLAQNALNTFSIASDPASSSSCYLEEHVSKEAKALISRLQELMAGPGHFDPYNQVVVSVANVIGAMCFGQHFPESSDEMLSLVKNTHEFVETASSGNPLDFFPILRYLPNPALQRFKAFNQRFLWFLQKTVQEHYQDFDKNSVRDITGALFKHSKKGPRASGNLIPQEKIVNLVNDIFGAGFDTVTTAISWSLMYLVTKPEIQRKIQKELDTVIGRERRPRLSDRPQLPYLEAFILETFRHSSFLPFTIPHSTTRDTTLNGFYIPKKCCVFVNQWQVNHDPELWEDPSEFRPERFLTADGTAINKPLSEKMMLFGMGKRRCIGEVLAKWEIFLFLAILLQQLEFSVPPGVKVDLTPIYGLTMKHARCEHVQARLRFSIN
# Chain of ATP-dependent 6-phosphofructokinase (Trypanosoma brucei brucei) (O15648 whole entry, looked up): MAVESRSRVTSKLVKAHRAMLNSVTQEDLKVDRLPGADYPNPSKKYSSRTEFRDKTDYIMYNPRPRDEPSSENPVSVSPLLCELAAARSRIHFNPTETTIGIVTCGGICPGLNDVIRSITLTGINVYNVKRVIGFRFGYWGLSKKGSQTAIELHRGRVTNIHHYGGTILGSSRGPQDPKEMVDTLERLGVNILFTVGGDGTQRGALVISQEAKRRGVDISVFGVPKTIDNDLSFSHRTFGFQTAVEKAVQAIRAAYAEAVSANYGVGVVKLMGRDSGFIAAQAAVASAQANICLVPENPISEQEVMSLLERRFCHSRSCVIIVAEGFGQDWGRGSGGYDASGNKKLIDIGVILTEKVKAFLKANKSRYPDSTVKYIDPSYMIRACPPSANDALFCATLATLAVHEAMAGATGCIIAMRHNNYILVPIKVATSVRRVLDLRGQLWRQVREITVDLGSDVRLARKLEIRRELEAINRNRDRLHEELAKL
smiles,measurement,setting,value
CC1(C)Oc2ccc(C#N)cc2[C@H](N2CCCC2=O)[C@H]1O,Potency,[1],10 µM (active)
same,Potency,[2],> 46 µM (inactive)
same,Potency,[3],> 46 µM (inactive)
same,Potency,[4],inactive
same,Potency,[5],inactive
same,"activity change, negative = inhibition",[6]; at 57.5 µM (top of the series),0.0468% (inactive) and 5.32% (inactive)
same,max response,[6]; measured here: cell count channel max response,5.79% and -0.997%
same,max response,[6]; measured here: lipid channel max response,6.51% and -0.942%
same,outcome,[7],inactive
same,Potency,[8],inactive
same,outcome,[9],inactive
same,outcome,[10],inactive
same,Potency,[11],inactive
same,Potency,[12],inactive
same,"activity, negative = inhibition",[13]; parasite line A,10.2% (inactive)
same,"activity, negative = inhibition",[13]; parasite line B,9.46% (inactive)
same,Potency,3D7,inactive
same,Potency,7G8,inactive
same,Potency,AA1029,inactive
same,Potency,AS120,inactive
same,Potency,ATS189,inactive
same,Potency,ATS95,inactive
same,Potency,C2A,inactive
same,Potency,CP185,inactive
same,Potency,CP191,inactive
same,Potency,CP192,inactive
same,Potency,CP194,inactive
same,Potency,CP201,inactive
same,Potency,CP203,inactive
same,Potency,CP211,inactive
same,Potency,CP215,inactive
same,Potency,CP217,inactive
same,Potency,CP237,inactive
same,Potency,CP238,inactive
same,Potency,CP247,inactive
same,Potency,CP250,inactive
same,Potency,CP252,inactive
